{"source": "the supplement of paper PMC8728848", "assay_in_all_cases": "glycan array binding signal (z-score within array); higher = stronger binding", "conditions_in_all_cases": "glycan notation: IUPAC condensed, linker removed; mutation: D21K", "key": {"[1]": {"target": "Fuc(a1-2)Gal(b1-3)GalNAc(a1-3)[Fuc(a1-2)]Gal(b1-4)GlcNAc", "how_it_was_run": "(§1)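 The binding signal is a Z-score computed within each array. Data were drawn from 3228 arrays in the Consortium for Functional Glycomics database, restricted to those with a known protein sequence. Scores were averaged over arrays of the same protein sequence at different concentrations or buffers, and over linkers, and negative values can be taken as non-binding.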"}, "[2]": {"target": "Fuc(a1-2)Gal(b1-4)[Fuc(a1-3)]GlcNAc", "how_it_was_run": "as §1"}, "[3]": {"target": "Fuc(a1-2)[Gal(a1-3)]Gal(b1-4)GlcNAc", "how_it_was_run": "as §1"}, "[4]": {"target": "Fuc(a1-2)[Gal(a1-3)]Gal(b1-4)GlcNAc(b1-3)GalNAc", "how_it_was_run": "as §1"}, "[5]": {"target": "Fuc(a1-2)[Gal(a1-3)]Gal(b1-4)GlcNAc(b1-3)[Fuc(a1-2)[Gal(a1-3)]Gal(b1-4)GlcNAc(b1-6)]GalNAc", "how_it_was_run": "as §1"}, "[6]": {"target": "Fuc(a1-2)[Gal(a1-3)]Gal(b1-4)GlcNAc(b1-6)GalNAc", "how_it_was_run": "as §1"}, "[7]": {"target": "Fuc(a1-2)[Gal(a1-3)]Gal(b1-4)[Fuc(a1-3)]GlcNAc", "how_it_was_run": "as §1"}, "[8]": {"target": "Fuc(a1-2)[GalNAc(a1-3)]Gal(b1-4)GlcNAc(b1-2)Man(a1-3)[Fuc(a1-2)[GalNAc(a1-3)]Gal(b1-4)GlcNAc(b1-2)Man(a1-6)]Man(b1-4)GlcNAc(b1-4)GlcNAc", "how_it_was_run": "as §1"}, "[9]": {"target": "Fuc(a1-2)[GalNAc(a1-3)]Gal(b1-4)GlcNAc(b1-3)[Fuc(a1-2)[GalNAc(a1-3)]Gal(b1-4)GlcNAc(b1-6)]GalNAc", "how_it_was_run": "as §1"}, "[10]": {"target": "Gal(a1-3)Gal(b1-4)GlcNAc(b1-2)Man", "how_it_was_run": "as §1"}, "Gal(a1-4)GlcNAc": {"target": "Gal(a1-4)GlcNAc", "how_it_was_run": "as §1"}, "Gal(a1-6)Glc": {"target": "Gal(a1-6)Glc", "how_it_was_run": "as §1"}, "[11]": {"target": "Gal(b1-3)GalNAc(b1-3)Gal(a1-4)Gal(b1-4)Glc", "how_it_was_run": "as §1"}, "[12]": {"target": "Gal(b1-3)GalNAc(b1-4)[Neu5Ac(a2-3)]Gal(b1-4)Glc", "how_it_was_run": "as §1"}, "[13]": {"target": "Gal(b1-3)GlcNAc(b1-2)Man(a1-3)[GlcNAc(b1-4)][Gal(b1-3)GlcNAc(b1-2)Man(a1-6)]Man(b1-4)GlcNAc(b1-4)GlcNAc", "how_it_was_run": "as §1"}, "[14]": {"target": "Gal(b1-3)GlcNAc(b1-3)Gal(b1-4)Glc", "how_it_was_run": "as §1"}, "[15]": {"target": "Gal(b1-3)GlcNAc(b1-3)Gal(b1-4)GlcNAc(b1-3)Gal(b1-4)GlcNAc(b1-2)[Gal(b1-3)GlcNAc(b1-3)Gal(b1-4)GlcNAc(b1-3)Gal(b1-4)GlcNAc(b1-6)]Man(a1-6)[Gal(b1-3)GlcNAc(b1-3)Gal(b1-4)GlcNAc(b1-3)Gal(b1-4)GlcNAc(b1-2)Man(a1-3)]Man(b1-4)GlcNAc(b1-4)[Fuc(a1-6)]GlcNAc", "how_it_was_run": "as §1"}, "Gal(b1-3)GlcNAc6S": {"target": "Gal(b1-3)GlcNAc6S", "how_it_was_run": "as §1"}, "[16]": {"target": "Gal(b1-3)[Fuc(a1-4)]GlcNAc(b1-2)Man(a1-3)[Gal(b1-3)[Fuc(a1-4)]GlcNAc(b1-2)Man(a1-6)]Man(b1-4)GlcNAc(b1-4)[Fuc(a1-6)]GlcNAc", "how_it_was_run": "as §1"}, "[17]": {"target": "Gal(b1-3)[GlcNAc(b1-6)]GalNAc", "how_it_was_run": "as §1"}, "[18]": {"target": "Gal(b1-4)GlcNAc(b1-3)Gal(b1-4)GlcNAc(b1-2)Man(a1-3)[Gal(b1-4)GlcNAc(b1-3)Gal(b1-4)GlcNAc(b1-2)Man(a1-6)]Man(b1-4)GlcNAc(b1-4)[Fuc(a1-6)]GlcNAc", "how_it_was_run": "as §1"}, "[19]": {"target": "Gal(b1-4)GlcNAc(b1-3)Gal(b1-4)GlcNAc(b1-3)Gal(b1-4)GlcNAc(b1-3)Gal(b1-4)GlcNAc(b1-2)[Gal(b1-4)GlcNAc(b1-3)Gal(b1-4)GlcNAc(b1-3)Gal(b1-4)GlcNAc(b1-3)Gal(b1-4)GlcNAc(b1-6)]Man(a1-6)[Gal(b1-4)GlcNAc(b1-3)Gal(b1-4)GlcNAc(b1-3)Gal(b1-4)GlcNAc(b1-3)Gal(b1-4)GlcNAc(b1-2)Man(a1-3)]Man(b1-4)GlcNAc(b1-4)[Fuc(a1-6)]GlcNAc", "how_it_was_run": "as §1"}, "[20]": {"target": "Gal(b1-4)GlcNAc(b1-3)Gal(b1-4)GlcNAc(b1-3)GalNAc", "how_it_was_run": "as §1"}, "[21]": {"target": "Gal(b1-4)GlcNAc(b1-3)Gal(b1-4)GlcNAc(b1-6)[Gal(b1-3)]GalNAc", "how_it_was_run": "as §1"}, "[22]": {"target": "Gal(b1-4)GlcNAc(b1-3)Gal(b1-4)[Fuc(a1-3)]GlcNAc(b1-3)Gal(b1-4)[Fuc(a1-3)]GlcNAc", "how_it_was_run": "as §1"}, "Gal3S6S(b1-4)GlcNAc": {"target": "Gal3S6S(b1-4)GlcNAc", "how_it_was_run": "as §1"}, "Gal6S(b1-3)GlcNAc6S": {"target": "Gal6S(b1-3)GlcNAc6S", "how_it_was_run": "as §1"}, "[23]": {"target": "GalNAc(a1-3)GalNAc(b1-3)Gal(a1-4)Gal(b1-4)GlcNAc", "how_it_was_run": "as §1"}, "[24]": {"target": "GalNAc(b1-3)Gal(a1-4)Gal(b1-4)GlcNAc(b1-3)Gal(b1-4)Glc", "how_it_was_run": "as §1"}, "GalNAc(b1-3)GlcNAc": {"target": "GalNAc(b1-3)GlcNAc", "how_it_was_run": "as §1"}}, "note": "Many of the other results were omitted from the sample, so the strongest signals are more common in it than they were."}
{"binder": "KILRGVCKKIMRTFLRRISKKILTGKK", "note": "[C7A (Sus scrofa)]", "values": [{"measurement": "glycan array binding signal (z-score)", "setting": "[1]", "value": -0.784}, {"measurement": "glycan array binding signal (z-score)", "setting": "[2]", "value": -1.12}, {"measurement": "glycan array binding signal (z-score)", "setting": "[3]", "value": 0.504}, {"measurement": "glycan array binding signal (z-score)", "setting": "[4]", "value": -1.37}, {"measurement": "glycan array binding signal (z-score)", "setting": "[5]", "value": -0.287}, {"measurement": "glycan array binding signal (z-score)", "setting": "[6]", "value": 0.121}, {"measurement": "glycan array binding signal (z-score)", "setting": "[7]", "value": 1.3}, {"measurement": "glycan array binding signal (z-score)", "setting": "[8]", "value": -0.971}, {"measurement": "glycan array binding signal (z-score)", "setting": "[9]", "value": 0.698}, {"measurement": "glycan array binding signal (z-score)", "setting": "[10]", "value": -0.255}, {"measurement": "glycan array binding signal (z-score)", "setting": "Gal(a1-4)GlcNAc", "value": -1.02}, {"measurement": "glycan array binding signal (z-score)", "setting": "Gal(a1-6)Glc", "value": -1.76}, {"measurement": "glycan array binding signal (z-score)", "setting": "[11]", "value": 2.25}, {"measurement": "glycan array binding signal (z-score)", "setting": "[12]", "value": 0.649}, {"measurement": "glycan array binding signal (z-score)", "setting": "[13]", "value": 0.213}, {"measurement": "glycan array binding signal (z-score)", "setting": "[14]", "value": -0.894}, {"measurement": "glycan array binding signal (z-score)", "setting": "[15]", "value": 0.352}, {"measurement": "glycan array binding signal (z-score)", "setting": "Gal(b1-3)GlcNAc6S", "value": 1.73}, {"measurement": "glycan array binding signal (z-score)", "setting": "[16]", "value": -1.63}, {"measurement": "glycan array binding signal (z-score)", "setting": "[17]", "value": -0.867}, {"measurement": "glycan array binding signal (z-score)", "setting": "[18]", "value": 3.05}, {"measurement": "glycan array binding signal (z-score)", "setting": "[19]", "value": -0.172}, {"measurement": "glycan array binding signal (z-score)", "setting": "[20]", "value": 2.33}, {"measurement": "glycan array binding signal (z-score)", "setting": "[21]", "value": 2.48}, {"measurement": "glycan array binding signal (z-score)", "setting": "[22]", "value": -0.696}, {"measurement": "glycan array binding signal (z-score)", "setting": "Gal3S6S(b1-4)GlcNAc", "value": 2.5}, {"measurement": "glycan array binding signal (z-score)", "setting": "Gal6S(b1-3)GlcNAc6S", "value": 2.66}, {"measurement": "glycan array binding signal (z-score)", "setting": "[23]", "value": 0.64}, {"measurement": "glycan array binding signal (z-score)", "setting": "[24]", "value": 1.58}, {"measurement": "glycan array binding signal (z-score)", "setting": "GalNAc(b1-3)GlcNAc", "value": -0.947}]}
